In PubChem BioAssay AID1645851 (National Center for Advancing Translational Sciences (NCATS), 2021):
“And” between values parts separate entries of the source, which are not always exact repeats. Identical values can stand only once. About 1,200 (0.86%) of roughly 140,000 compounds were called active. This is one part of a sample in which actives are shown more often than they occur. No stated cut-off is given here; in the data, active means activity change below about -25%; inactive means the rest. More than one record can exist for a structure, and the calls need not agree.

Biological target: Inositol hexakisphosphate kinase 1 (Homo sapiens) (UniProt Q92551)
Test: Primary qHTS assay for small molecule inhibitors of Inositol hexaphosphate kinase 1 (IP6K1); further: series mostly up to about 58 µM
Settings: ADP-Glo luminescence, 2 h, stronger effect = lower value
Outline: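 ADP-Glo luminescence measures ADP made by human IP6K1 during a 2 h RT reaction with ATP/IP6 (mix at 1.3 mM/130 uM); top library doses 57.5 and 19.1 uM final.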
On the % scale 0 is the no-effect control and ±100 the full control effect.

Sequence of Inositol hexakisphosphate kinase 1 (Homo sapiens) (Q92551 whole entry, looked up): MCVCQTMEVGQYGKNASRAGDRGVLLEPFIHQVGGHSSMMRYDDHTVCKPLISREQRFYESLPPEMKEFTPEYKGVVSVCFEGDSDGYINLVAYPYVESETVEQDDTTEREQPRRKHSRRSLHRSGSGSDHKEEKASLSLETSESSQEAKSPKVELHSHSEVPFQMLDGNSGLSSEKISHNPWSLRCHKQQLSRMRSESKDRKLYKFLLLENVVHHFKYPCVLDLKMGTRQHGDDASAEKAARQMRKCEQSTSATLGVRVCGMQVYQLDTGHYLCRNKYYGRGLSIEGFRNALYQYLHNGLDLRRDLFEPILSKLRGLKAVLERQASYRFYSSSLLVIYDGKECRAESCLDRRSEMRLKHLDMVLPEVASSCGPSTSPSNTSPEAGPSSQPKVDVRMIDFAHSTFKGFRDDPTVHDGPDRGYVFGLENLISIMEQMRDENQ

| SMILES | activity change |
| --- | --- |
| O=C(c1nc(-c2cccnc2)c2cnccn12)N1CCN(c2ncccn2)CC1 | 8.68% (inactive) |
| CC(=O)Nc1ccc(S(=O)(=O)N[C@H]2CO[C@H]3[C@@H]2OC[C@@H]3n2nnnc2-c2ccc(N(C)C)cc2)cc1 | 2.63% (inactive) |
| CCc1ccc(CN(C)C(=O)c2ccc3oc(-c4cccc(F)c4)nc3c2)nc1 | 12.9% (inactive) |
| CSCC(=O)N1CCC2(CC1)CC(c1ccccc1)CN(C)C2 (stereo not drawn) | 3.1% (inactive) |
| CCOC(=O)c1ccc(NC(=O)c2c(NCc3cccc(OC)c3)sc3c2CCC3)cc1 | 8.31% (inactive) |
| O=C(c1ccccc1Cl)N1CCN(C(=O)c2nc3cccnc3n(Cc3ccccc3)c2=O)CC1 | -2.58% (inactive) |
| c1cc(-c2nc3ccncc3[nH]2)ccn1 | 3.83% (inactive) and 13.8% (inactive) |
| O=C(NCC1CCOCC1)Nc1cccc(Cl)c1 | 18.6% (inactive) |
| O=[S+]([O-])(c1ccccc1)N1CC2(COCCN(Cc3cc(F)ccc3F)C2)C1 | 8.88% (inactive) |
| COc1ccc(-c2nn(CC(=O)Nc3ccccc3F)c3c2cnc2ccc(F)cc23)cc1 | 6.83% (inactive) |
| O=C(NCC1CCCCC1)[C@@H]1CCCN1c1ccnc2ccnn12 | -2.98% (inactive) |
| COc1cccc(Nc2n[nH]c(C(O)c3cccc(C(F)(F)F)c3)n2)c1 (stereo not drawn) | -3.83% (inactive) |
| CN(C)C[C@@H]1CN(c2ccncn2)C[C@H]1NC(=O)c1cc(C2CC2)[nH]n1 | 3.23% (inactive) |
| COc1ccc(-c2ccc3ncc(Nc4ccc(C(F)(F)F)cc4)n3n2)cn1 | -13.9% (inactive) |
| COc1ccc(-c2cc(C(=O)NCC(F)(F)F)c3c(C4CCCN4)nn(C)c3n2)cc1 (stereo not drawn) | -2.22% (inactive) |
| Cc1ccc(-c2onc(C)c2C)cc1S(=O)(=O)Nc1ccccn1 | -25.5% (active) |
| Cc1ccccc1C(=O)N1CCCC(C(=O)N2CCC(c3ccccc3)CC2)C1 (stereo not drawn) | -2.33% (inactive) |
| COc1ccc(OC2CN(CC3CCCCC3)C2)cc1 | -18% (inactive) |
| COC[C@H]1C[C@@H](NC(=O)c2ccc(C#N)cc2)[C@H](O)[C@@H]1O | -1.35% (inactive) |
| CCOC(=O)c1ccc(NC(=O)CCn2cnnn2)cc1 | 7.68% (inactive) |
| COc1ccc(-c2nc3ccncc3[nH]2)cc1 | -18.1% (inactive) and -33.5% (active) |
| O=C(C1CCCN(C(=O)C2CC2)C1)N1CCC(N2CCCC2=O)CC1 (stereo not drawn) | -0.186% (inactive) |

| SMILES | activity change |
| --- | --- |
| Cc1ccncc1C(=O)N1CCC2(CC1)CC(c1ccccc1)C(=O)N2C (stereo not drawn) | -28.9% (active) |
| COc1cc(C(=O)NCCS(=O)(=O)N2CCN(c3ccccc3)CC2)cc(OC)c1OC | 23.9% (inactive) |
| CN1C(=O)CC(c2ccccc2)C1=O (stereo not drawn) | 10.2% (inactive) |
| CN(C)[C@@H]1C(=O)C(C(N)=O)=C(O)[C@@]2(O)C(=O)C3=C(O)c4c(O)ccc(Cl)c4[C@@H](O)[C@H]3C[C@@H]12 | -40.7% (active) |
| Cc1ccccc1Cc1c(C)nc2c(C(=O)N3CCc4c(c(-c5nncn5C)nn4C)C3)cnn2c1C | 9.9% (inactive) |
| CC1=C(C(=O)N(C)C)C(c2ccc(Cl)cc2)N2C(CC(=O)NC(C)c3ccccc3)=CSC2=N1 (stereo not drawn) | 33.5% (inactive) |
| COc1ccc2ncc3c(-c4ccc(C)c(C)c4)nn(CC(=O)NC4CCCC4)c3c2c1 | -25.8% (active) |
| COC(=O)[C@H](NC(=O)[C@@H]1C[C@H](NC(=O)Nc2ccc(F)cc2F)CN1C(C)=O)C(C)C | -6.82% (inactive) |
| Cc1ccccc1CC(=O)N1CCCC(n2cc(-c3nc(-c4ccccc4)no3)nn2)C1 (stereo not drawn) | 9.4% (inactive) |
| COc1ccccc1-c1ccc(CN2CCC(NC(=O)c3ccncc3)C2)cc1 (stereo not drawn) | 24.3% (inactive) |
| O=S(=O)(N[C@@H]1CCOC[C@H]1Oc1ccccn1)c1ccc(Cl)s1 | -5.56% (inactive) |
| Cc1cc(N2CCC3(CC2)CC(c2ccccc2)C(=O)N3C)ncn1 (stereo not drawn) | 10.4% (inactive) |
| O=C(Nc1cccnc1)[C@@H]1C[C@@H](c2ccc(F)cc2)N([S+](=O)([O-])c2ccccc2)C1 | 19.9% (inactive) |
| CCOC(=O)c1ccc(NC(=O)CCS(=O)(=O)c2ccc(C)cc2)cc1 | -30% (active) |
| CN(C)C(=O)c1ccc2oc(-c3ccnc(Cl)c3)nc2c1 | -35.6% (active) |
| CCc1ccc(NC(=O)c2cc(S(=O)(=O)NC3CCCCCC3)ccc2F)cc1 | -6.25% (inactive) |
| CCCS(=O)(=O)N1CCC(N2CC(OCCOC)C23CCCCC3)CC1 (stereo not drawn) | -5.2% (inactive) |
| COc1ccccc1-c1cccc(C(=O)N2CCN(C(=O)Cc3ccc(F)cc3)CC2)c1 | 5.42% (inactive) |
| COc1ccccc1NC(=O)C1=C(C)Nc2ncnn2C1c1sccc1C (stereo not drawn) | -0.661% (inactive) |
| COC(=O)[C@H](NC(=O)C1=C[C@@H](NC(=O)CS(=O)(=O)c2ccccc2)[C@@H](O)[C@H](O)C1)C(C)C | 22% (inactive) |
| O=c1cc(-c2cccnc2)oc2c(-c3ccccc3O)nccc12 | -32.5% (active) |
| COc1ccccc1-c1ccc(CN2CCC(NC(=O)c3ccc(Cl)nc3)C2)cc1 (stereo not drawn) | 8.29% (inactive) |

| SMILES | activity change |
| --- | --- |
| COc1cccc(CN2CCOC[C@H](Oc3ccccc3)C2)c1 | 7.17% (inactive) |
| CCOC(=O)c1scc(-c2ccccc2)c1S(=O)(=O)Nc1ccccc1F | -14.6% (inactive) |
| COc1ccc(-c2onc(C)c2C)cc1S(=O)(=O)NCc1cccs1 | 41.7% (inactive) |
| CCOc1ccccc1CNC(=O)C1CCCN(S(=O)(=O)c2ccc3c(ccn3C)c2)C1 (stereo not drawn) | -3.08% (inactive) |
| C#C[C@]1(O)CC[C@H]2[C@@H]3CCC4=CC(=O)CC[C@@H]4[C@H]3CC[C@@]21CC | 3.56% (inactive) |
| N#Cc1ccc(C(=O)Nc2ccc([C@H]3OCC(=O)N(Cc4cccnc4)[C@@H]3CO)cc2)cc1 | -3.68% (inactive) |
| COc1ccccc1N1CCCc2ncc(C(=O)N3CCCC[C@@H]3c3ccccc3)cc21 | -3.23% (inactive) |
| CCOC(=O)c1ccc(NC(=O)c2csc3c2CCCCC3)cc1 | 3.62% (inactive) |
| CCc1ccccc1N1CC(c2nc3ccccc3n2CCCCOc2ccccc2)CC1=O (stereo not drawn) | -28.8% (active) |
| CCOC(=O)c1cc2c(=O)n3ccccc3nc2n(Cc2ccco2)c1=NC(=O)c1ccc(F)cc1 | -40.8% (active) |
| O=C(NCc1cccc(Cl)c1)c1ccc2nccn2c1 | -8.99% (inactive) |
| C#C[C@]1(O)CC[C@H]2[C@@H]3CCC4=C/C(=N/O)CC[C@@H]4[C@H]3CC[C@@]21CC | -79.6% (active) |
| FC(F)(F)c1ccc(CN2CCC3(CC(c4cccc(C(F)(F)F)c4)=NO3)C2)cc1 (stereo not drawn) | -5.41% (inactive) |
| N#CSc1cc(SC#N)c(N)nc1N | -42.8% (active) |
| CC(C)NC(=O)N1CCN(c2ccc3nnc(C4CC4)n3n2)CC1 | 5.65% (inactive) |
| O=C1CCN(CC(O)COc2ccccc2)c2cc3c(cc2CN1CC1CC1)OCO3 (stereo not drawn) | -10.5% (inactive) |
| Cn1cc(C(=O)N2CCC(C(=O)N3CCCCCCNC(=O)CC3)CC2)cn1 | -7.37% (inactive) |
| Cc1ccc(CN2C(=O)[C@@H]3C[C@@H](O)CN3C3(CN(Cc4ccc(C(F)(F)F)cc4)C3)C2=O)o1 | -6.91% (inactive) |
| CCOC(=O)c1ccc(NC(=O)CCS(=O)(=O)c2ccc3c(c2)oc(=O)n3C)cc1 | 9.62% (inactive) |
| COc1ccc(-c2ccc3ncn(Cc4ccccc4)c(=O)c3n2)cc1OC | 7.2% (inactive) |
| O=C(NCc1ccc2c(c1)OCO2)C1CCCN(Cc2cccc(-c3cccs3)c2)C1 (stereo not drawn) | -3.87% (inactive) |
| COC(=O)c1ccc(NC(=O)CCc2c(C)nc3c(c(C)nn3-c3ccc(C)cc3)c2C)cc1 | 33% (inactive) |

| SMILES | activity change |
| --- | --- |
| CCOc1cccc(CC(=O)N2CCc3c([nH]c4ccccc34)C2c2ccc(F)cc2)c1OCC (stereo not drawn) | 2.13% (inactive) |
| Cc1cccc(C(=O)NCCC2CCN(C(=O)Nc3ccc(F)cc3F)CC2)c1 | -7.16% (inactive) |
| COC(=O)c1ccc(CO[C@H]2CCC=C3C[C@@H](O)CC[C@@]32C)cc1 | 17.7% (inactive) |
| CCc1ccccc1NC(=O)c1ccc(F)c(S(=O)(=O)NC2CCCCCC2)c1 | 15.5% (inactive) |
| Nc1nc2c(s1)C(c1ccccc1)CC(=O)N2 (stereo not drawn) | -56.5% (active) |
| CC(C)(C)OC(=O)N1CCC(c2c(C(=O)NCc3ccccn3)cnn2-c2ccc(F)cc2)CC1 | -1.08% (inactive) |
| O=C(Nc1ccc(C(=O)O)c(O)c1)c1ccccc1 | 7.03% (inactive) |
| COc1ccc(-c2ccc3ncc(Nc4cc(F)cc(N5CCOCC5)c4)n3n2)cn1 | -29.7% (active) |
| O=c1ncn(Cc2ccccc2)c2ccc(-c3ccoc3)nc12 | -29% (active) |
| CCN(Cc1ccccc1)C(=O)CCc1ccc2c(c1)CN(C(=O)NC(C)C)CCO2 | -13.8% (inactive) |
| COc1ccccc1NC(=O)c1cc(S(=O)(=O)NCCc2ccccc2)ccc1F | 14.4% (inactive) |
| CN(C)CC1(O)CCC2(CCN(C(=O)c3ccc4ccccc4n3)CC2)CC1 | -13.2% (inactive) |
| O=c1cc(-c2cccnc2)oc2c(-c3cccc(CO)c3)nccc12 | -18.5% (inactive) |
| Cc1cc(Cl)ccc1OCC(=O)N1CCc2n[nH]c(=O)n2CC1 | -14.4% (inactive) |
| COc1ccc(CCC(=O)NCCc2csc(-c3ccc(Cl)cc3)n2)cc1 | -1.97% (inactive) |
| Cc1ccccc1C(=O)N1CCCC(C(=O)N2CCC(N3CCOC3=O)CC2)C1 (stereo not drawn) | -1.11% (inactive) |
| CC1(c2ccccc2)N(Cc2ccccc2F)C(=O)OC12CCN(Cc1cccc(O)c1)CC2 (stereo not drawn) | -6.41% (inactive) |
| CC(=O)Nc1cccc(C(=O)N2CCCN(c3cc(-c4ccc(Br)cc4)[nH]n3)CC2)c1 | -10.1% (inactive) |
| CCOc1ccc(C(=O)N2CCC(c3n[nH]c(=O)n3-c3ccccc3)CC2)cc1OCC | -6.36% (inactive) |
| Cc1cccc(C(=O)N2CCC3(CC2)CC(c2ccccc2)CN(C)C3)n1 (stereo not drawn) | -35.9% (active) |
| O=C(NC1CCN(Cc2ccccc2)CC1)c1ccc(Cn2c(=O)c3ccccc3n(Cc3cccc(F)c3)c2=O)cc1 | 6.69% (inactive) |
| CCOc1ccccc1NC(=O)C1CCCN(S(=O)(=O)c2cn(C)cn2)C1 (stereo not drawn) | -25.5% (active) |
